# Tested on: PhhR/P_H16_RS18365 L-phenylalanine biosensor (pEH137)
# Assay: relative induction of RFP reporter vs primary effector; higher = stronger activation
# Details: inducer concentration 5 mM; 6 h; Cupriavidus necator H16; minimal medium + 0.4% gluconate
# Method: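 Orthogonality screen of 21 primary inducers against 21 transcription factor/inducible promoter–mRFP biosensors in C. necator H16 in minimal medium, robotic 96-well format, 5 mM inducer, 30 °C. OD-normalised RFP fluorescence was read 6 h later and expressed as relative induction (%) = 100 × (FL compound − FL uninduced)/(FL primary inducer − FL uninduced); mean of n=4. Cognate pairs (100% by definition) omitted.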
row,SMILES,relative induction of RFP reporter
1,O=C(O)C1CCCCC1 [cyclohexane-1-carboxylate],-0.0509%
2,NCCC(=O)O [β-alanine],-0.6%
3,O=c1[nH]c(=O)c2nc[nH]c2[nH]1 [xanthine],-0.134%
4,O=C(O)CCO [3-hydroxypropanoate],-0.273%
5,"O=C(O)c1ccc(O)c(O)c1 [3,4-dihydroxybenzoate]",-0.638%
6,C=CC(=O)O [acrylate],-0.318%
7,C=C(CC(=O)O)C(=O)O [itaconate],-0.415%
8,O=C(O)c1ccccc1 [benzoate],-0.383%
9,CC(=O)C(C)O (configuration not stated) [acetoin],-0.273%
10,O=CO [formate],-0.0153%
11,O=C(O)CS(=O)(=O)O [sulfonatoacetate],-0.174%
12,O=C(O)C(O)C(O)C(=O)O (configuration not stated) [tartrate],0.258%
13,OC1OC[C@H](O)[C@H](O)[C@H]1O (mixture of isomers) [L-arabinose],-0.00622%
14,O=C(O)c1ccccc1O [salicylate],-0.155%
15,Nc1ccccc1C(=O)C[C@H](N)C(=O)O [L-kynurenine],-0.316%
16,O=C(O)C(=O)c1ccccc1 [phenylglyoxylate],-0.366%
17,N[C@@H](Cc1ccc(O)cc1)C(=O)O [L-tyrosine],-0.541%

# Source: the supplement of paper PMC7057948, “A genome-wide approach for identification and characterisation of metabolite-inducible systems” (Nature Communications, 2020)
